Rango release inh: qHTS Assay for Inhibitors of RanGTP induced Rango (Ran-regulated importin-beta cargo) - Importin beta complex dissociation. actives 0.071% (n = 340,000). AID 540253, 2011. Snurportin-1 (Homo sapiens) + GTP-binding nuclear protein Ran (Homo sapiens) + Importin …. Potency, µM (doses to about 46.1 µM), for inactives: top-dose activity change, negative = inhibition. Biochemical FRET Rango-importin beta, RanGTP-induced dissociation; also: % of control where 0% means no effect; nearly all actives have a fitted effect of over 45% in size
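Quantitative HTS using a FRET biosensor: 0.1 uM Rango, 0.25 uM importin beta, 0.6 uM Ran, 2 mM GTP, 0.2 uM RCC1 final, PBS with DTT, Tween-20 and BSA. Post-read taken 45 min after Ran addition.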
gsp antagonist: qHTS for Antagonists of gsp, the Etiologic Mutation Responsible for Fibrous Dysplasia/McCune-Albright Syndrome: qHTS | gsp-mutant cells, cAMP HTRF, 30 min | Potency, µM (doses to about 76.9 µM), inactives show top-dose activity change, negative = inhibition, hits mostly inhibitors | actives 0.4% (n = 340,000) | AID 624288, 2012; calls by dose curve; cell line not stated here;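 also: intracellular cAMP measured with PDE inhibitor Ro 20-1724 present during compound exposure; % is scaled to controls: 0 for no effect and ±100 for the full control effect; nearly all actives have a fitted effect of over 65% in size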
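HTRF cAMP read-out (cAMP-d2 plus anti-cAMP antibody-K in lysis buffer, 30 min RT). Before lysis, cells are exposed to compounds with […] for 30 min at 37C in DPBS containing Ca/Mg, BSA and Tween 20.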
Rango complex inh: qHTS Assay for Inhibitors of Rango (Ran-regulated importin-beta cargo) - Importin beta complex formation; actives 0.031% (n = 340,000); Importin subunit beta-1 (Homo sapiens), Q14974; Rango CFP/YFP FRET sensor + importin beta, 45 min; Potency, µM (doses to about 92.2 µM), for the others: at the top dose inhibition of complex formation; AID 540263, 2011;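 also: 0% = DMSO wells and 100% = buffer wells lacking importin beta; nearly all actives have a fitted effect of over 15% in size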
Target sequence (Q14974 whole entry, looked up): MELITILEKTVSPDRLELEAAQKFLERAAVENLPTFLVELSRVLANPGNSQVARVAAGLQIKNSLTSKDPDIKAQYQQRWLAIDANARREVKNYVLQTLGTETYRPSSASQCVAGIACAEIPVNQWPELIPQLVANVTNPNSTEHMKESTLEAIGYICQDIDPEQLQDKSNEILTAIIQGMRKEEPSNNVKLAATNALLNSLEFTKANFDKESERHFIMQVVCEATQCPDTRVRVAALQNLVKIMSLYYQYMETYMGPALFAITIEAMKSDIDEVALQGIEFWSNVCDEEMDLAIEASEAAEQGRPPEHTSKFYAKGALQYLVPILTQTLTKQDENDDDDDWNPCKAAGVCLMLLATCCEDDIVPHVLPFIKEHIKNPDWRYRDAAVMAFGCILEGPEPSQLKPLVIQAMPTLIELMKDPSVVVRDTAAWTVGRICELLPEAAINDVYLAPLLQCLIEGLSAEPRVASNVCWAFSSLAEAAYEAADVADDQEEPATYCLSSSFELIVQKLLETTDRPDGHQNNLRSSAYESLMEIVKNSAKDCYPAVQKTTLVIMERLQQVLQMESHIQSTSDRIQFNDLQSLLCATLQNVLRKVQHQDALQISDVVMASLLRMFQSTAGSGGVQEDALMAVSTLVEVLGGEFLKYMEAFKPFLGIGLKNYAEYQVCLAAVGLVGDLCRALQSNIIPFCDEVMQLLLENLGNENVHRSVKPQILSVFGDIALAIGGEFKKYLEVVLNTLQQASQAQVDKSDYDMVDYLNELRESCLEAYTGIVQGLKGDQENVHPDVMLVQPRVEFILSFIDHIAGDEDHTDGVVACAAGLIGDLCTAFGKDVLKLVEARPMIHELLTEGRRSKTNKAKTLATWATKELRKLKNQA
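FRET biosensor Rango (snurportin 1 IBB between N-terminal EYFP and C-terminal Cerulean), 50 nM in PBS/1 mM DTT/0.02% Tween-20/0.1% BSA, preincubated 5 min RT with compound; 0.125 microM importin beta added, 45 min RT, CFP/YFP FRET ratio read.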
gsp agonist: qHTS for Agonist of gsp, the Etiologic Mutation Responsible for Fibrous Dysplasia/McCune-Albright Syndrome: qHTS; AID 624287, 2012; actives 0.13% (n = 340,000); gsp mutant cells, cAMP HTRF, 30 min; Potency, µM (series often up to 76.9 µM), for the others: at the highest dose activation (cAMP increase), most hits filed as activators; active = well fitted activation curve with a large enough effect; inconclusive = small, poorly fitted or top-dose-only effect, or another doubt; inactive = no such curve, though single readings can be large or run the other way; cell line not stated here;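 also: phosphodiesterase inhibitor Ro 20-1724 added with compounds to block cAMP breakdown; nearly all actives have a fitted effect of over 60% in size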
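Cells in DMEM/10% FBS with G418 were pretreated with compounds in DMSO plus […] (300 uM stock) for 30 min at 37C. cAMP was measured by HTRF (cAMP-d2 plus anti-cAMP antibody-K) after 30 min at room temperature.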
An asterisk follows results filed as active; [ ] = dose if it differs, or a comment. Shown are actives, neighbours in structure and some others; about 0.66% of the full set was active somewhere. Unless noted, calls follow the shape of the full dose curve. Potency is read from the fitted curve at half-maximal effect.

Results for Cc1ccc(C(=O)N2CCC(N3CCC(C(=O)N4CCOCC4)CC3)CC2)cc1 ?
gsp agonist: -21%

What do the screens show for `O=C(c1n[nH]c2ccccc12)N1CCOCC1`?
Rango release inh: -1%; gsp antagonist: -12%; Rango complex inh: 8%; gsp agonist: -17%

How did CC(CC(c1ccccc1)N1CCc2ccccc2C1)=NO (stereo not drawn) do in these assays?
gsp agonist: -84%

Results for COc1c(F)c(F)c(C(=O)Nc2ccc3oc(-c4ccncc4)nc3c2)c(F)c1F ?
Rango release inh: 8%; gsp antagonist: 28µM*; Rango complex inh: 0%; gsp agonist: -20%

How did O=C(O)c1ccc(NC2=C(Cl)C(=O)c3ccccc3C2=O)cc1 do in these assays?
Rango release inh: -10%; gsp antagonist: 28µM*; Rango complex inh: 3%; gsp agonist: inconclusive

How did Cc1ccc(OCC(=O)NNC(=O)C2CCN(c3ncnc4sc(C)c(C)c34)CC2)cc1 do in these assays?
Rango release inh: -6%; gsp antagonist: -25%; Rango complex inh: -3%; gsp agonist: 38%[15.4 µM]

How did Cc1ccc2[nH]c3c(N4CCN(Cc5ccccc5)CC4)ncnc3c2c1 do in these assays?
Rango release inh: -5%; gsp antagonist: 16µM*; Rango complex inh: -3%; gsp agonist: -14%

How did Cc1ccc(C(=O)N/N=C\c2ccc([N+](=O)[O-])o2)cn1 do in these assays?
Rango release inh: 23%; gsp antagonist: -5%; Rango complex inh: 1%; gsp agonist: 8.9µM*

What do the screens show for `CSc1ncccc1C(=O)OCC(=O)N(C)Cc1ccc(C)cc1`?
gsp agonist: -44%

How did CCSc1nnc(NC(=O)C(CC)(C(F)(F)F)C(F)(F)F)s1 do in these assays?
Rango release inh: 10%; gsp antagonist: inconclusive; Rango complex inh: -2%; gsp agonist: 2%

What do the screens show for `COc1cc(C(=O)NC(CCSC)C(=O)Nc2ccc(N3CCOCC3)cc2)cc(OC)c1OC` (stereo not drawn)?
gsp agonist: -13%

Results for CCN(CC)C(=O)C1=C(C)N(Cc2ccc(OC)cc2)C(=O)C(CC(=O)NC2CCCC2)C1 (stereo not drawn) ?
gsp agonist: -18%

Results for CCc1ccccc1NS(=O)(=O)c1ccc(OC)c2ncccc12 ?
Rango release inh: -29%; gsp antagonist: 28µM*; Rango complex inh: -2%; gsp agonist: 0%

What do the screens show for `CCC(=O)N(c1ccc(C(=O)O)cc1)c1nc(-c2ccc(OC)cc2)c(C)s1`?
Rango release inh: 23%; gsp antagonist: 25µM*; Rango complex inh: -2%; gsp agonist: inconclusive

How did O=C(Nc1ccccn1)c1cc(-c2cccnc2)nc2ccc(Br)cc12 do in these assays?
Rango release inh: -8%; gsp antagonist: 13%; Rango complex inh: inconclusive; gsp agonist: 40µM*

How did CC(OC(=O)C1=COCCO1)C(=O)NC1CCCCC1 (stereo not drawn) do in these assays?
gsp agonist: -69%

What do the screens show for `COc1ccc(-c2ocnc2C(=O)N2CCN(C(=O)C(c3ccccc3)c3ccccc3)CC2)cc1`?
Rango release inh: 19%; gsp antagonist: 25µM*; Rango complex inh: -1%; gsp agonist: -8%[15.4 µM]

What do the screens show for `CCOC(=O)C1CCCN(C(=O)c2cccc(N3C(=O)c4ccccc4C3=O)c2)C1` (stereo not drawn)?
Rango release inh: -4%; gsp antagonist: -4%; Rango complex inh: 0%; gsp agonist: 19%

Results for COC(=O)c1sc(NC(=O)C2CCCCC2C(=O)O)c(C(=O)OC)c1C (stereo not drawn) ?
Rango release inh: 3%; gsp antagonist: 9%; Rango complex inh: 5%; gsp agonist: 14µM*

Results for CC(=O)Oc1ccc(C(=O)Nc2ccccc2NC(=O)c2ccc(OC(C)=O)cc2)cc1 ?
Rango release inh: 0%; gsp antagonist: 25µM*; Rango complex inh: -2%; gsp agonist: -2%

What do the screens show for `S=c1sscc1-c1ccccc1`?
Rango release inh: -1%; gsp antagonist: -16%; Rango complex inh: 2%; gsp agonist: 23%

Results for O=C(Nc1ccc(-c2cn3ccsc3n2)cc1)C1COc2ccccc2O1 (stereo not drawn) ?
Rango release inh: 14%; gsp antagonist: 40µM*; Rango complex inh: 1%; gsp agonist: -29%

Results for COc1ccc(-c2cc3nc4n(c(=O)c3s2)CCC4)cc1 ?
Rango release inh: -2%; gsp antagonist: 5%; Rango complex inh: -3%; gsp agonist: 16µM*

What do the screens show for `COCCn1c(SCc2ccc(C(=O)OC)o2)nc2ccccc2c1=O`?
Rango release inh: -13%; gsp antagonist: -3%; Rango complex inh: -6%; gsp agonist: -48%

How did CCC(C)n1nccc1NC(=O)C(C)OC(=O)c1cc2ccccc2[nH]1 (stereo not drawn) do in these assays?
Rango release inh: 10%; gsp antagonist: -13%; Rango complex inh: -2%; gsp agonist: -5%

Results for CCO/C=C1/C(=O)N(c2ccc(OC)cc2)C(=O)c2ccccc21 ?
Rango release inh: inconclusive; gsp antagonist: -3%; Rango complex inh: inconclusive; gsp agonist: 11%

What do the screens show for `Cc1nc(=S)c2ccccc2[nH]1`?
Rango release inh: 6%; gsp antagonist: 8%; Rango complex inh: inconclusive; gsp agonist: inconclusive

How did COc1cc([N+](=O)[O-])ccc1NC(=O)COC(=O)c1n[nH]c2ccccc12 do in these assays?
Rango release inh: -23%; gsp antagonist: 40µM*; Rango complex inh: -2%; gsp agonist: 8%[15.4 µM]

Results for COc1ccc(CC(=O)Nc2ccc(S(=O)(=O)Nc3cc(C)nc(C)n3)cc2)cc1OC ?
gsp agonist: -48%

What do the screens show for `O=C(COC(=O)c1ccccc1SCC(=O)N1CCCC1)NCc1ccc(F)cc1`?
gsp agonist: -72%

What do the screens show for `O=C1CSc2ccc(C(=O)N3CCCCC3)cc2N1`?
gsp agonist: -18%

How did COc1ccc(CN(CCC(c2ccc(F)cc2)C2CCOC(C)(C)C2)C(=O)c2ccco2)cc1 (stereo not drawn) do in these assays?
Rango release inh: -3%; gsp antagonist: 22µM*; Rango complex inh: 5%; gsp agonist: 2%[15.4 µM]

What do the screens show for `O=C(N/N=C\c1cn(-c2ccccc2)nc1-c1ccccc1)c1ccc(Br)o1`?
Rango release inh: 2%; gsp antagonist: inconclusive; Rango complex inh: -3%; gsp agonist: 6%

How did COc1ccc(OCC(=O)NNC(=O)C2CCN(c3ncnc4sc(C)c(C)c34)CC2)cc1 do in these assays?
Rango release inh: 0%; gsp antagonist: inconclusive; Rango complex inh: 1%; gsp agonist: -25%

Results for Cc1cc(NC(=O)c2cc(-c3ccccn3)nc3ccc(Br)cc23)no1 ?
Rango release inh: 3%; gsp antagonist: -11%; Rango complex inh: 0%; gsp agonist: inconclusive

What do the screens show for `COc1ccc(/C=N/NC(=O)c2ccccc2O)cc1Cn1cc(Cl)cn1`?
Rango release inh: 1%; gsp antagonist: -32%; Rango complex inh: 8%; gsp agonist: -36%
